Assay outcomes as filed in PubChem BioAssay.
Rows were chosen to be rich in hits. Some 0.41% of all compounds tested hit in one or more screens of this group.
LMNA splice mod – modulators of lamin A splicing. HeLa LMNA splicing GFP/RFP minigene ratio, 48 h. Potency, µM (doses to about 46.1 µM), inactives show top-dose ratio change, negative = inhibition, usual class: inhibitors. hit rate 0.01% among 200,000. AID 1487; active = well fitted inhibition curve with a large enough effect in the signal ratio, with a control signal flat, not every such curve was filed as active; inconclusive = small, poorly fitted or top-dose-only effect, or effect the other way, or a change in a side signal; the % refers to the signal ratio
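Read-out is the ratio of GFP to DsRed2 object intensity, acquired by 488 nm laser-scanning cytometry on HeLa lamin A-EGFP minigene reporter cells. Compound incubation 48 hrs at 37 °C in Opti-MEM with 2% FBS; DMSO 0.5% final.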
GAA inh – blocks human lysosomal alpha-glucosidase | purified human GAA, 4-MU-alpha-glucoside fluorescence | Potency, µM (top dose mostly 76.9 µM), without a hit: at the top dose activity change, negative = inhibition, most hits filed as inhibitors | hit rate 0.005% among 200,000;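 note: plate controls were uninhibited enzyme wells for no effect and no-enzyme background for full effect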
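AC50 values come from Hill fits of compound titrations (up to 77 uM) against 4 nM human enzyme. Substrate 4-methylumbelliferyl-alpha-D-pyranoside at 400 uM, pH 5.0 citrate buffer, 20 min room temperature; fluorescence Ex 365/Em 440 after alkaline stop.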
N370S GC – inhibits or activates N370S mutant glucocerebrosidase; P04062; N370S GC spleen homogenate, 4MU-glucoside fluorescence; Potency, µM (doses to about 59.4 µM), for inactives: top-dose activity change, negative = inhibition, hits mostly inhibitors; AID 2101; hit rate 0.092% among 330,000;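 note: 0% = full enzyme activity and -100% = no enzyme basal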
GAA glycogen mod – inhibitors or activators of human alpha-glucosidase glycogen cleavage | Potency, µM (top dose mostly 76.4 µM), without a hit: top-dose activity change, negative = inhibition, actives largely listed as inhibitors | recombinant GAA, glycogen substrate, Amplex Red glucose oxidase fluorescence | hit rate 0.38% among 300,000 | P10253;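 note: 0% = full enzyme reaction and -100% = no-enzyme basal signal; the screen sought inhibitors and activators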
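qHTS, 1536-well; enzyme 4 nM final; cpd up to 77 uM; substrate bovine liver glycogen 30 ug; 50 mM citrate/phosphate pH 5.0, 0.01% Tween-20; 37 C, 40 min; Amplex Red detection 45 min RT; Hill fit → AC50.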
GAA spleen mod – lysosomal alpha-glucosidase (human) modulation; Potency, µM (series often up to 79.9 µM), for inactives: top-dose activity change, negative = inhibition, hits mostly inhibitors; human spleen homogenate, 4-MU-alpha-glucoside fluorescence; AID 2112; hit rate 0.006% among 240,000; P10253;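 note: 0% = enzyme with vehicle and -100% = no enzyme basal signal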
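Enzyme source: human spleen homogenate, 1 ug/well. Buffer 50 mM citric acid/K phosphate pH 5.0, 0.01% Tween-20. 4-MU-alpha-glucoside 1 mM; 37 C x 40 min; NaOH/glycine stop; fluorescence.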
Active calls of the source: *; ? = inconclusive; / = no result given; [ ] = another dose, or the depositor's remark. Unless noted, calls come from the whole dose curve; as a rule, active = well fitted curve in the direction sought with a large enough effect; inconclusive = small, poorly fitted or top-dose-only effect, or another doubt; inactive = no such curve, though single readings can be large; an effect the other way counts as inactive or inconclusive. Unless noted, % is set by controls: 0 for no effect and ±100 for the full control effect; potency is the fitted concentration of half-maximal effect.

SMILES	LMNA splice mod	GAA inh	N370S GC	GAA glycogen mod	GAA spleen mod
O=S(=O)(O)c1ccc2c(c1)-c1nc-2nc2[nH]c(nc3nc(nc4[nH]c(n1)c1ccc(S(=O)(=O)O)cc41)-c1ccc(S(=O)(=O)O)cc1-3)c1ccc(S(=O)(=O)O)cc21	/	/	-3.0%	/	1.4%
CC(C)c1ccc(NC(=S)NNC(=O)c2cccnc2)cc1	29.5%[46 µM]	12.4%	-1.6%	?	-1.2%
COC(=O)c1[nH]c2cc(OC)c(OC)cc2c1NC(=O)Oc1ccccc1	8.3%	?	-6.4%	35.5µM*	-3.3%
N#C/C(=C\c1cc(O)c(O)c(O)c1)C(N)=O	/	/	-21.8%	5.01µM*	?
CCN1CCN(C(CC(C)C)c2nnnn2CS(=O)(=O)c2ccc(C)cc2)CC1 (centres undefined)	?	6.3%	22.4µM*	9.2%	-1.9%
CCOC(=O)N1C(COCc2ccccc2)C=CCS1(=O)=O (centres undefined)	/	/	-12.0%	/	-10.4%
CCOc1ccc(C(=O)NCCn2cc(SCC(=O)Nc3ccccc3)c3ccccc32)cc1	/	/	/	-13.1%[76.3 µM]	/
C/C(=N\NC(=O)c1ccccc1F)c1ccc2c(c1)Nc1ccccc1S2	-4.0%	0.3%	10.6%	25.1µM*	-1.8%
CCc1cc(C(c2ccccn2)N2CCN(C)CC2)c(NC(=O)c2ccccc2)s1 (centres undefined)	-16.2%	-7.0%	14.1µM*	-3.8%	-0.4%
CC(NC(=S)NCCc1ccccc1)C(c1cccs1)N1CCN(C)CC1 (centres undefined)	-3.3%	0.9%	11.2µM*	-4.1%	-0.4%
CC(C)CCC[C@@H](C)[C@@H]1CC[C@H]2C3=CC=C4CC(O)CC[C@]4(C)[C@H]3CC[C@@]21C (some centres undefined)	/	/	-10.8%	/	-2.7%
COc1ccc(/C=N/Nc2nccnc2Cl)c(OC)c1	-11.2%[46 µM]	7.3%	-6.0%	?	-5.5%
CCn1c(C(=O)Nc2cc(C)cc(C)c2)cc2sc(Cl)cc21	/	/	/	0.8%[76.3 µM]	/
CC(NC(=O)c1cccs1)C(c1cccs1)N1CCN(Cc2ccccc2)CC1 (centres undefined)	3.8%	-5.2%	-7.9%	5.1%	-2.5%
Cc1ccc(NC(=O)c2nnn(CC(=O)Nc3ccc(C)c(Cl)c3)c2N)c(C)c1	0.1%[46 µM]	/	/	/	/
O=C1/C(=C\c2cccnc2)SC(=S)N1C1CCS(=O)(=O)C1 (centres undefined)	/	1.5%	-1.0%	-9.3%	-17.6%
O=C1/C(=C\c2ccc(O)c(O)c2)N=C2CCCCCN12	/	/	-14.2%	7.08µM*	-7.5%
Cc1ccc(-c2nc3ncccn3c2NC2CCCC2)o1	?	5.3%	-4.1%	14µM*	-3.1%
Oc1ccc(N2CCN(C(c3cccs3)c3nnnn3CCc3ccccc3)CC2)cc1 (centres undefined)	?	-4.6%	?	28µM*	-2.9%
COc1ccc(NC(=O)c2cn3c4c(ccc(Cl)c4c2=O)OC(C)C3)cc1OC (centres undefined)	-21.1%[46 µM]	/	/	-8.2%[76.3 µM]	/
CCOc1cc(CNc2ccccc2SC)ccc1O	-6.9%	-7.2%	-4.7%	28µM*	5.9%
Cc1ccn2c(=O)c(C(=O)NCCc3ccc(S(N)(=O)=O)cc3)c(O)nc2c1	/	/	/	0.1%[76.3 µM]	/
COC(=O)c1[nH]c2ccccc2c1NC(=O)Oc1ccccc1	1.3%	-0.9%[15.4 µM]	-5.6%	-17.3%	-0.8%
CCOc1ccc(-n2c(CCC(=O)O)ccc2-c2ccc(Br)cc2)cc1	/	/	/	15.3%[76.3 µM]	/
COc1ccc(NC(=S)N2CCCC(c3nc4ccc(C)cc4[nH]3)C2)cc1 (centres undefined)	/	?	-19.2%	?	0.5%
SMILES	LMNA splice mod	GAA inh	N370S GC	GAA glycogen mod	GAA spleen mod
NC(=O)c1ccc(-n2nnnc2SCC(=O)c2ccc(O)c(O)c2)cc1	-2.1%[9.22 µM]	1.6%	?	?	-22.4%
CCOC(=O)C1=C(C)NC(SCc2cc(=O)[nH][nH]2)=C(C#N)C1c1cccs1 (centres undefined)	5.5%	-12.0%	-6.5%	31.4µM*	-19.8%
O=C(NNC(=S)Nc1ccc(Br)cc1)c1cccnc1	/	/	-5.1%	50.1µM*	/
CCC(C)c1ccc(O)c(N)c1 (centres undefined)	-14.0%	-4.3%	-4.2%	24.9µM*	9.4%
CCOc1ccc(CNC(=O)Cn2cc3c(n2)-c2c(oc(C(=O)N4CCOCC4)c2C)CC3)cc1	/	/	/	7.6%[76.3 µM]	/
COc1cccc(NS(=O)(=O)c2ccc3[nH]cc(C(=O)N4CCCCCC4)c(=O)c3c2)c1	/	/	/	-22.6%[76.3 µM]	/
Cc1ccc(S(=O)(=O)Cn2nnnc2C(CC(C)C)N2CCN(C(=O)c3ccco3)CC2)cc1 (centres undefined)	?	-6.2%	?	-16.3%	0.2%
CCC(=O)NC[C@H](Cc1ccc(OCCc2nc(-c3ccccc3)oc2C)cc1)N/C(C)=C\C(=O)c1ccc(C(F)(F)F)cc1	/	/	-13.3%	/	-3.5%
C#CCOCCOCCOCCNc1nc(N2CCN(C(=O)CCCCCCCCCCNC(=O)Cn3cc(C[C@@H](C)O)nn3)CC2)nc(N2CCN(C(=O)CCCCCCCCCCNC(=O)[C@H](CCCCN)n3cc(C[C@@H](C)CC)nn3)CC2)n1	/	/	22.4µM*	/	/
COc1ccc(C)cc1NC(=O)C1CCN(S(C)(=O)=O)CC1	/	/	-0.5%	35.5µM*	/
C=CCN(C(C(=O)OC)C(C)C)S(=O)(=O)C=C (centres undefined)	/	/	-4.7%	/	-14.8%
C[C@H](Cc1nc2c(cnn2-c2ccccc2Cl)c(=O)[nH]1)C(F)(F)F	/	/	-7.0%	/	-3.4%
COc1ccc(-c2nnc(SCC(=O)Nc3cc(OC)ccc3OC)nc2-c2ccc(OC)cc2)cc1	-4.9%[46 µM]	/	/	/	/
COc1c(-c2ccc(O)c(O)c2)oc2cc(O)cc(O)c2c1=O	/	/	-9.6%	35.5µM*	2.7%
COc1ccc(-n2nnnc2SCC(=O)c2ccc(O)c(O)c2)cc1	?	-10.0%	-7.2%	8.84µM*	-5.3%
O=C(NCc1ccco1)c1c[nH]c2ccc(S(=O)(=O)Nc3ccc(F)cc3F)cc2c1=O	/	/	/	3.4%[76.3 µM]	/
COc1ccc(N(C(=O)/C=C\C(=O)Nc2ccc(C)cc2)C(C(=O)NCc2ccco2)c2ccc(C)cc2)cc1 (centres undefined)	-18.0%[46 µM]	/	/	/	/
O=C1/C(=C/c2cccnc2)SC(=S)N1C1CCS(=O)(=O)C1 (centres undefined)	20µM*	1.6%	0.0%	-18.8%	-3.9%
O=S(=O)(NCc1ccco1)c1ccc(S(=O)(=O)N2CCCC2)cc1	/	?	15.6%	35.5µM*	2.8%
COc1ccc(/C=N/Nc2nonc2N)c(OC)c1	/	-1.8%	-18.9%	35.2µM*	2.6%
O=C1CC(N(O)c2ccccc2)C(=O)N1c1cc(Cl)cc(Cl)c1 (centres undefined)	-2.2%	-9.4%	-4.8%	22.2µM*	1.1%
COc1ccc(Cn2nnnc2C(c2cccs2)N2CCN(c3ccccc3)CC2)cc1 (centres undefined)	?	-5.7%	4.5%[2.35 µM]	0.4%	-3.7%
